Shiga toxin inh: blocks Shiga toxin action in Vero cells. Vero cells, Shiga toxin protein synthesis inhibition reporter. inhibition, % at 38.7 µM. actives 9.2% (n = 290,000). AID 2315; in the data active = inhibition mostly above about 28%, no sharp cut-off; inactive = mostly below about 43%; note: 0% is about no effect
TbPYK inhibitor: T. brucei pyruvate kinase inhibition; Q57TT1; TbPYK enzyme, Kinase-Glo Plus ATP luminescence, 45 min; actives 0.12% (n = 410,000); Potency, µM (highest dose often 76.8 µM), without a hit: at the top dose activity, negative = inhibition, most hits filed as inhibitors; note: potency is the fitted concentration of half-maximal effect; % is set by controls: 0 for no effect and ±100 for the full control effect; nearly all actives have a fitted effect of over 50% in size
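ADP (130 uM final) triggers the TbPYK reaction after compound addition; incubation is 45 min at room temperature. Kinase-Glo Plus is then added and luminescence imaged. Normalized data are fitted to concentration-effect curves.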
LmPK inhibitor: inhibitors of Leishmania mexicana pyruvate kinase | purified LmPK, Kinase-Glo ATP luminescence, 1 h | Q27686 | Potency, µM (top dose mostly 57.5 µM), for inactives: at the highest dose activity change, negative = inhibition, hits mostly inhibitors | actives 0.37% (n = 290,000); note: potency is the fitted concentration of half-maximal effect; % is set by controls: 0 for no effect and ±100 for the full control effect
Target sequence (Q27686 whole entry, looked up): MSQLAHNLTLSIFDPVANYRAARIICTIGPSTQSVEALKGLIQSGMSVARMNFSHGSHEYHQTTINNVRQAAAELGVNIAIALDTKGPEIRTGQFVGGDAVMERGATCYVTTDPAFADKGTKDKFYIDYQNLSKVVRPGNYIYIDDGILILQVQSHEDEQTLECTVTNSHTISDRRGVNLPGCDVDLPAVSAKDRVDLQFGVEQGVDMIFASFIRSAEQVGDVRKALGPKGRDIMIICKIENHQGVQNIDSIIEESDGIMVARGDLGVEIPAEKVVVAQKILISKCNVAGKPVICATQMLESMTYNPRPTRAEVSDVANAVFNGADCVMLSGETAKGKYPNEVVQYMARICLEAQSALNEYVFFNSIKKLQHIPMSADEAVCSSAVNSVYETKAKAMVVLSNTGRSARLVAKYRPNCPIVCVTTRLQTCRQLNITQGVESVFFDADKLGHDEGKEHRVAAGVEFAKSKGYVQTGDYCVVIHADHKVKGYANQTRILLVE
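Purified LmPK (0.1 nM) with 0.5 mM PEP and 0.1 mM ADP in imidazole buffer pH 7.2 with MgCl2/KCl, 1 h at room temperature. ATP formed was read by luciferase luminescence and normalized to no-enzyme and uninhibited controls.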
RE007 growth inh: less growth of the S. pombe RE007 Vpr strain; S. pombe RE007 Vpr strain, BacTiter-Glo ATP luminescence, 24 h; Potency, µM (doses to about 92.2 µM), without a hit: at the highest dose activity change, negative = less growth, usual class: inhibitors; actives 0.21% (n = 360,000); AID 651644; active = well fitted falling curve with a large enough effect; inconclusive = small, poorly fitted or top-dose-only effect; inactive = no such curve, though single readings can be large or run the other way; note: potency is the fitted concentration of half-maximal effect; % is set by controls: 0 for no effect and ±100 for the full control effect; nearly all actives have a fitted effect of over 50% in size
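Fission yeast strain RE007, carrying one chromosomally integrated HIV-1 vpr copy, was seeded at OD 0.01 in PMG+AL medium with 23 nL pinned compound. After 24 h at 30 °C and 99% humidity, viability was read by BacTiter-Glo luminescence.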
Giardia FBPA inh: blocks Giardia fructose-bisphosphate aldolase activity; A8B2U2; purified Giardia FBPA; Potency, µM (doses to about 59.6 µM), for the others: top-dose activity, negative = inhibition, most hits filed as inhibitors; actives 0.71% (n = 290,000); AID 2451; note: potency is the fitted concentration of half-maximal effect; % is set by controls: 0 for no effect and ±100 for the full control effect; nearly all actives have a fitted effect of over 55% in size
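40 nM FBPA preincubated 10 min at RT with compound (up to 57.5 uM final), then substrate plus GAPDH/TPI/NAD/arsenate coupling and diaphorase/resazurin added. Fluorescence read after 20 min at RT, 525/598 nm.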
CHX counter: counter-screen for Shiga toxin inhibitors: cycloheximide protein synthesis inhibition | cell reporter, cycloheximide protein synthesis inhibition counterscreen | max response, % | actives 12% (n = 300,000) | AID 2314; in the data active = max response mostly above about 13%, no sharp cut-off; inactive = mostly below about 14%; note: read at 38.3 µM for the half of the compounds with a filed dose; 0% is about no effect
Numbers without * were called inactive; i = inactive; ? = inconclusive; . = no result given; [ ] = remark or other dose. The full list was thinned out, with hits kept by preference. Unless noted, calls come from the whole dose curve; as a rule, active = well fitted curve in the direction sought with a large enough effect; inconclusive = small, poorly fitted or top-dose-only effect, or another doubt; inactive = no such curve, though single readings can be large; an effect the other way counts as inactive or inconclusive.

SMILES | Shiga toxin inh | TbPYK inhibitor | LmPK inhibitor | RE007 growth inh | Giardia FBPA inh | CHX counter
CC(C)NC(=O)COc1ccccc1C#N | -6 | 2% | 6% | -4% | 3% | -3
COc1ccc(C2CC2/C(=N/O)c2ccccc2)cc1 (stereo not drawn) | 45 | -25% | -4% | 1% | 3% | 31*
Cc1nn(CCc2n[nH]c(=S)n2C2CCCCC2)c(C)c1Br | -12 | 13µM* | 7.9µM* | -9% | 1% | 0
N#Cc1ccccc1 | . | -13% | . | -6% | . | .
CN(C)S(=O)(=O)c1cccc(C(=O)N=C2N=C3C=CC(Cl)=CN3Cc3ccccc32)c1 | 130* | -7% | ? | 0% | -7% | 53*
COC(=O)[C@H](Cc1ccccc1)NC(=O)c1ccc2ccccc2n1 | 41* | 2% | 8% | -15% | 1% | 18
CCc1ccc(-n2nc(C)c3c(C(=O)Nc4cc(C)c(Cl)cc4OC)cc(C)nc32)cc1 | . | 3% | . | . | . | .
O=C(O)c1ccc(N2CCCCC2)cc1O | 19 | 3% | 2% | 1% | 5% | 3
O=C(Nc1ccc(-c2noc(-c3ccccc3F)n2)cc1)c1cccs1 | 71* | -11% | -7% | 0% | 5% | 46*
Cc1c(Cl)cccc1NC(=O)Cn1nc(C(F)(F)F)c2c1CCC2 | . | 3% | . | . | . | .
Cc1ccc(OCC(=O)N/N=C/c2ccc([N+](=O)[O-])o2)cc1 | -5 | 3% | -3% | -14% | -3% | 12
O=c1/c(=C\c2ccc(F)cc2)sc2n1CCCN=2 | 93* | -3% | -6% | ? | -1% | 43*
O=C(Nc1ccc(Cl)cc1)OCc1cncs1 | 121* | -4% | -4% | -17% | -6% | 60*
O=C(NC(=S)NC1CCCCC1)c1ccc(F)cc1 | 117* | 4% | -1% | ? | . | 48*
CCn1c(C)nc2cc(N)ccc21 | 74 | 5% | 1% | -12% | ? | 35*
C/C(=N\NC(=S)NCc1ccccc1)c1ccccc1F | 46* | -5% | 14% | -15% | -4% | 23
Cc1ccc(C(=O)CSc2ccccn2)cc1 | 113* | -17% | -28% | ? | -5% | 46*
O=C(CSc1nnc(CNC(=O)c2ccccc2F)n1-c1ccccc1)Nc1ccccc1F | . | 3% | . | . | . | .
CC1CCN(S(=O)(=O)c2ccc(C(=O)Nc3nnc(C4=COCCO4)o3)cc2)CC1 | -4 | 5% | 1% | 23% | . | -1
O=C(Nc1ccc(Br)cc1)C1CCN(c2ncccn2)CC1 | . | -2% | . | . | . | .
CN(C(=O)c1ccccc1)c1nc2ccccc2s1 | 74* | -13% | -13% | ? | -5% | 46*
COc1cccc(CNc2ccccn2)c1O | . | 1% | 0% | 2% | 12% | 34*
Cc1ccc(-n2c(SCC(=O)N3CCOCC3)nnc2-c2cccnc2)cc1C | 5 | -5% | 2% | -5% | 5% | -2
COc1cc(/C=N/N2C(C)CCCC2C)cc(Br)c1O (stereo not drawn) | -3 | 1% | 1% | -12% | -16% | 1
CC(=O)Nc1ccc(SCC(=O)c2cc(C)n(-c3ccccc3F)c2C)cc1 | 125* | -5% | 1% | 14% | -17% | 74*
SMILES | Shiga toxin inh | TbPYK inhibitor | LmPK inhibitor | RE007 growth inh | Giardia FBPA inh | CHX counter
O=C(Nc1nnc(Cc2ccccc2)s1)c1cccs1 | 41 | -4% | 2% | -13% | 3% | 25*
CCCOc1ccc(C(=O)Nc2nc(C)c(Cc3ccc4c(c3)OCO4)s2)cc1 | 72* | 8% | -1% | 12% | 3% | 24*
CN(CCCC1CCCC1)C(=O)c1cc(COc2ccc(F)cc2F)on1 | 58* | 11% | -6% | 3% | . | 22*
COc1ccc(C=NNC(=O)c2ccccc2OCc2ccc(F)cc2)c(OC)c1 | . | 2% | . | -8% | . | .
CCOc1ccc(CC(=O)NCCc2csc(-c3ccc(C(F)(F)F)cc3)n2)cc1 | . | 2% | . | . | . | .
O=C(CSc1ccccn1)Nc1ccc(Cl)cn1 | 44 | -12% | 1% | -13% | 0% | 23*
COc1ccc(CCNC(=S)NCc2cccs2)cc1OC | -2 | -1% | -2% | 23% | -3% | -1
COC(=O)c1ccncc1N | -18 | -1% | -2% | -18% | 6% | -1
Cc1ccc(NC(=O)Cn2nnc3ccccc3c2=O)cc1C | 33 | 0% | 0% | 22% | -7% | 13
Cc1nc2ccc(NC(=O)c3cnc(Cl)c(Cl)c3)cc2s1 | 71* | -1% | 2% | -13% | 1% | 18*
COC(=O)c1ccc(COc2ccc(NC(C)=O)cc2)o1 | 16 | -2% | -13% | 34% | 5% | -1
COc1ccc2c(c1)OC/C(=C/c1ccc(OC)c(OC)c1)C2=O | . | . | . | . | -5% | .
COc1cc2c(cc1NC(=O)CSc1ccc(C)cc1)oc1ccccc12 | 30 | 4% | 3% | -4% | -8% | 3
CC(C)(C)NC(=O)c1nc2ccccc2s1 | 47* | -7% | 6% | -25% | -6% | 21*
Cc1cc2nn(-c3ccccc3)nc2cc1NC(=O)COc1ccc(Cl)cc1 | . | -3% | . | . | . | .
CC[C@H](CO)Nc1nc(Nc2cccc(Cl)c2)c2ncn(C(C)C)c2n1 | 22 | 6% | 2% | 5% | -17% | 10*
CC(=O)N1[C@H](Cc2ccccc2)C=C[C@]1(C)C(=O)O | . | . | . | . | 4% | .
CC(C)CCNC(=O)CCCN1C(=O)c2ccccc2Sc2ncccc21 | . | 4% | . | . | . | .
COc1ccc(CC(=O)NCc2nnc(SCC(=O)c3ccc(OC)cc3)n2C)cc1 | -19 | 7% | -2% | ? | 7% | 1
O=C(O)CC(C(=O)O)n1nc(-c2ccccc2)cc1-c1ccccc1 (stereo not drawn) | 73 | 3% | 12% | -11% | 21% | 39*
COc1ccc(N2C(=O)CS(=O)(=O)C23C(=O)N(Cc2c(F)cccc2Cl)c2ccccc23)cc1 (stereo not drawn) | . | -4% | . | . | . | .
O=C(Nc1cccnc1)c1cccnc1Cl | 18 | 1% | -4% | 15% | -1% | 9
O=C(/C=C/c1ccco1)Nc1ccc(Cl)c(-c2nc3cc(Cl)ccc3o2)c1 | . | 3% | . | . | . | .
COc1ccc(CN(C(C)=O)c2ccccc2C(=O)O)cc1 | -10 | -8% | -2% | -4% | 8% | 2
Cc1ccc(N=Cc2cc(Cc3ccccc3Cl)cc([N+](=O)[O-])c2O)c(O)c1 | 55 | -3% | -5% | -27% | ? | 31*
COc1cccc(CNC(=O)Cn2cccc2C(=O)c2ccccc2C)c1 | 60 | -2% | 7% | 5% | . | 21*

Source: PubChem BioAssay (National Center for Advancing Translational Sciences (NCATS))
